Experimental data: ChEMBL document CHEMBL4513141, “CO-ADD screening of NIH (USA) - Clinical Collection” (2021)
Entries with a potency or affinity are not part of this list.

Tests used:
[1] = system: Staphylococcus aureus; details: Concentration 20 uM; ASSAY_TEST Inhibition of Bacterial Growth; detection method Absorption (OD600); MEDIA CAMHB; plate type 384well; NBS; CORNING #3640; time 18 hr
[2] = system: Escherichia coli; details: Concentration 20 uM; ASSAY_TEST Inhibition of Bacterial Growth; detection method Absorption (OD600); MEDIA CAMHB; plate type 384well; NBS; CORNING #3640; time 18 hr

Cl.FC(F)(F)c1cccc(N2CCNCC2)c1 [N- (3-TRIFLUOROMETHYLPHENYL)PIPERAZINE HYDROCHLORIDE (TFMPP)]
Inhibition [1]: -3.1%
Inhibition [2]: 6.36%

CN1CCN(C2=Nc3cc(Cl)ccc3Nc3ccccc32)CC1 [CLOZAPINE]
Inhibition [1]: -2.25%
Inhibition [2]: -7.08%

Cl.N=C(N)NC(=O)c1nc(Cl)c(N)nc1N.O.O [AMILORIDE HYDROCHLORIDE]
Inhibition [1]: 11.17%
Inhibition [2]: 2.12%

CN1CCN2c3ncccc3Cc3ccccc3C2C1 (configuration not stated) [MIRTAZAPINE]
Inhibition [1]: -16.68%
Inhibition [2]: -1.97%

CC(C)CC(N(C)C)C1(c2ccc(Cl)cc2)CCC1 (configuration not stated) [SIBUTRAMINE]
Inhibition [1]: 0.87%
Inhibition [2]: 6.8%

CC1CCC[C@H](O)CCCCCc2cc(O)cc(O)c2C(=O)O1 (some centres not stated)
Inhibition [1]: 10.2%
Inhibition [2]: 1.45%

C[C@]12Cc3c[nH]nc3C[C@@H]1CC[C@@H]1[C@@H]2CC[C@@]2(C)[C@H]1CC[C@]2(C)O [STANOZOLOL]
Inhibition [1]: -5.12%
Inhibition [2]: 3.01%

CN1C(=O)CN=C(c2ccccc2)c2cc(Cl)ccc21 [DIAZEPAM]
Inhibition [1]: 9.71%
Inhibition [2]: 3.05%

Br.COc1ccc2c3c1O[C@H]1C[C@@H](O)C=C[C@@]31CCN(C)C2 [GALANTAMINE HYDROBROMIDE]
Inhibition [1]: 13.66%
Inhibition [2]: 3.62%

CCC(COC(=O)c1cc(OC)c(OC)c(OC)c1)(c1ccccc1)N(C)C.O=C(O)/C=C\C(=O)O (configuration not stated)
Inhibition [1]: 4.02%
Inhibition [2]: 7.24%

CN1CCC[C@H]1c1cccnc1 [NICOTINE]
Inhibition [1]: -15.48%
Inhibition [2]: 6.98%
